This note sets out measurements from PubChem BioAssay (NCATS).

A number with no mark means an inactive call. Results filed as inconclusive are left out. Activity calls are given as the source filed them. Calls follow the shape of the dose curve; as a rule, active = well fitted curve in the direction sought with a large enough effect; inconclusive = small, poorly fitted or top-dose-only effect, or another doubt; inactive = no such curve, though single readings can be large; an effect the other way counts as inactive or inconclusive.

In one assay the target is Furin (Homo sapiens) (UniProt P09958). The experiment in a line: Furin counterscreen qHTS for Zika virus inhibitors (AID 1347149). Also: nearly all actives have a fitted effect of over 70% in size. Also: potency is read from the fitted curve at half-maximal effect. Summed up: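 Fluorogenic cleavage of BOC-RVRR-AMC (2 microM final, Km ~15 µM) was monitored (ex 340, em 450 nm) at 37C after 15 min RT preincubation of 5 nM furin with compounds in HEPES pH 7.0 buffer with CaCl2 and Triton X-100. Percent inhibition was fitted to a 4-parameter Hill curve.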
Chain of Furin (Homo sapiens) (P09958 whole entry, looked up): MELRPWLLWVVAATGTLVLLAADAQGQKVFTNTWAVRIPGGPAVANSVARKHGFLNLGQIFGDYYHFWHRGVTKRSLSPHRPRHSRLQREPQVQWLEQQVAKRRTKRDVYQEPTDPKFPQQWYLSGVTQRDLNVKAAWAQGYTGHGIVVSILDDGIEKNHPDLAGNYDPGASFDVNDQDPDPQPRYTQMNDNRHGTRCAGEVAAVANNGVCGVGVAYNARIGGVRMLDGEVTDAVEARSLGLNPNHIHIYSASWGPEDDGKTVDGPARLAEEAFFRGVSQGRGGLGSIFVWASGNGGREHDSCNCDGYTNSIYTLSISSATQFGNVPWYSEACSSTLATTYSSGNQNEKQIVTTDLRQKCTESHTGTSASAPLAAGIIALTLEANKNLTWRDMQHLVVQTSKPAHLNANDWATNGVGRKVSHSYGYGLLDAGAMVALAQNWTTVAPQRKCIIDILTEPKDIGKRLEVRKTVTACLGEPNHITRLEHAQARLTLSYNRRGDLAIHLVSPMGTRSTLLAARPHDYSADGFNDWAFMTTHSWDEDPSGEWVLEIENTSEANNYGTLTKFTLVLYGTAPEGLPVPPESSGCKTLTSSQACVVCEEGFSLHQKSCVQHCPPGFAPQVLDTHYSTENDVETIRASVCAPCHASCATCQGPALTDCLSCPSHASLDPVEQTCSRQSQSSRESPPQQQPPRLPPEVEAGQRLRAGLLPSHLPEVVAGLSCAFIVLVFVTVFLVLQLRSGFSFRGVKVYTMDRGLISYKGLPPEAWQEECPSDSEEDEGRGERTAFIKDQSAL

A short description of assay [1]: Confirmatory screen GU Rhodamine qHTS for Zika virus inhibitors qHTS (AID 1347157). Also: nearly all actives have a fitted effect of over 70% in size. The method in brief:
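Compounds, tested up to 114 microM, were incubated for 15 minutes with 25 nM unlinked NS2B-NS3 protease at pH 8.0. Cleavage of 1.5 microM Rhodamine110 substrate was then followed by fluorescence for 15 minutes.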

The nature of assay [2]: Confirmatory screen NINDS Rhodamine qHTS for Zika virus inhibitors (AID 1347161).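 Also: purified Zika NS2B-NS3 protease with linked NS2B cofactor domain and Rhodamine110 peptide substrate; series mostly up to about 110 µM; nearly all actives have a fitted effect of over 60% in size.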 Summed up:
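Enzyme (25 nM, linked NS2B-NS3) was preincubated 15 min with compound in 10 mM Tris-HCl pH 8.0, 0.01% Tween 20. Rhodamine110 substrate (1.5 microM) was then added and fluorescence read at start and after 15 min.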
(Quantitative high-throughput screening tests each substance at several concentrations.)

Assay [3] can be described thus: Tertiary RLuc qRT-PCR qHTS assay for Zika virus inhibitors (AID 1347169). Also: top concentration of the series differs between compounds; nearly all actives have a fitted effect of over 55% in size. Summed up: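 Vero cells (1,000/well) infected with recombinant ZIKV-RLuc (Cambodian) at MOI 1-2 after compound addition, 48-72 hrs at 37 degrees C. Live-cell Renilla luciferase substrate added; luminescence read after 1-1.5 hrs.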
Assay [4] has as its target Calcium and integrin-binding protein 1 (Homo sapiens) (UniProt Q99828). The assay is described as follows: Primary qHTS for Identification of Calcium Integrin Binding Protein 1 (CIB1) Competitor (AID 1508620).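 Also: GST tagged CIB1 binding a fluorescein labelled alphaIIb integrin peptide tracer; top concentration of the series differs between compounds.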 The method in brief:
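Fluorescence polarization competition: GST-tagged CIB1 (1 uM final) preincubated with compound 15 min at room temperature, then FITC-labelled alphaIIb peptide (100 nM final) added. After 15 min at room temperature, polarization read at Ex 480/Em 540.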

The nature of assay [5]: Confirmation and Secondary Assay for Modulators of Hemoglobin Beta Chain Splicing at IVS2 654 locus (AID 910).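 Also: HeLa cells stably carrying EGFP split by mutant beta-globin IVS2-654 intron.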 The method in brief:
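HeLa cells stably expressing EGFP interrupted by β-globin IVS2-654 intron, seeded overnight in Opti-MEM/2% FCS, then treated 2 days at 37 °C. Restored splicing read as total peak GFP intensity per well by laser scanning cytometry (488 nm excitation, 500–520 nm emission); 500 nM antisense PNA as control.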

Assay [6] in a line: Confirmation and Secondary Assay for Modulators of Hemoglobin Beta Chain Splicing at IVS2 705 locus (AID 930).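 Also: HeLa cells stably expressing the EGFP-705 splicing reporter; GFP fluorescence per well restored by corrected splicing of the IVS2-705 intron in EGFP; series mostly up to about 46 µM.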 Summed up:
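HeLa EGFP-705 reporter; 500 cells/well, o/n 37C 5% CO2; cpd 2 d; 488 ex/500-520 em laser scan; total peak GFP intensity/well. Ref: 500 nM […] antisense PNA.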

In assay [7] the target is Ubiquitin carboxyl-terminal hydrolase 1 (Homo sapiens) (UniProt O94782). The assay is described as follows: Inhibitors of USP1/UAF1: Pilot qHTS (AID 504865).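 Also: rhodamine fluorescence freed from ubiquitin-rhodamine substrate followed over time; top concentration of the series differs between compounds; nearly all actives have a fitted effect of over 35% in size.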 Summed up: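 USP1/UAF1 complex at 1 nM preincubated 15 min at room temperature with compound, then Ub-Rho substrate added at 150 nM final. Fluorescence (480/540 nm) read kinetically in 50 mM HEPES pH 7.8, 0.5 mM EDTA, 1 mM TCEP, 0.1 mg/ml BSA, 0.01% Tween-20.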
Chain of Ubiquitin carboxyl-terminal hydrolase 1 (Homo sapiens) (O94782 whole entry, looked up): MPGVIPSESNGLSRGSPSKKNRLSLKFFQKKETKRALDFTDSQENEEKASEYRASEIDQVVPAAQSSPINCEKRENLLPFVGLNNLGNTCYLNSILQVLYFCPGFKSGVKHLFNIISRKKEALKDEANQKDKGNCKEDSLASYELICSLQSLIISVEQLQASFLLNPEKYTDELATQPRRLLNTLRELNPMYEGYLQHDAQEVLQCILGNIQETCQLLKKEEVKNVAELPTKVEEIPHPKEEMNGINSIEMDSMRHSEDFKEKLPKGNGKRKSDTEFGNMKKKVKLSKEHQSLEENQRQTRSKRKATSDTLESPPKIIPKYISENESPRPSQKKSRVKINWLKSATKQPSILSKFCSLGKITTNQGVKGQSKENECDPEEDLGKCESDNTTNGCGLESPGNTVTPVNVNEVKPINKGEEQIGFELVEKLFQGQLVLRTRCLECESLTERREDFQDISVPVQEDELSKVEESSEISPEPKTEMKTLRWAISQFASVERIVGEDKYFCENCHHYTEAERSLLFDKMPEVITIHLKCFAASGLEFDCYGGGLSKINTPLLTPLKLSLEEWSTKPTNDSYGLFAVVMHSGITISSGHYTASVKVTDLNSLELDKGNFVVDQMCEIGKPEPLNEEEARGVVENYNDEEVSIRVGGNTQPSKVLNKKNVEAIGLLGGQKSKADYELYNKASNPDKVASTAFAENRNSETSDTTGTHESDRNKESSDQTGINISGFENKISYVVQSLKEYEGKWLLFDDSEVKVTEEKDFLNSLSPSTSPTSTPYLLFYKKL

Chain of Calcium and integrin-binding protein 1 (Homo sapiens) (Q99828 whole entry, looked up): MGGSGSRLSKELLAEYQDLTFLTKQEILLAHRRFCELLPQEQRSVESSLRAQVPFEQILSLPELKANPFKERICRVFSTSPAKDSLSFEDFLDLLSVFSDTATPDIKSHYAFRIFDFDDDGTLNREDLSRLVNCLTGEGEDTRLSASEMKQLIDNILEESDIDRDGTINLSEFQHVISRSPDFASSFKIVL

With `O=C(OCC#CCSc1nnc(-c2cccc3ccccc23)o1)c1sc(Cl)c(Cl)c1Cl`, the Potency in the assay with Furin (Homo sapiens) was 14.8 µM (active). Further, the Potency result in assay [1], in assay [2] and in assay [3] was “inactive” in each case. Moreover, the result in assay [4] was inactive.
On to `NC(Cc1cc(I)c(Oc2ccc(O)c(I)c2)c(I)c1)C(=O)O` (stereo not drawn), for which the call in assay [5] and in assay [6] was inactive. Moreover, the Potency entry (in assay [7]; with Furin (Homo sapiens); in assay [1]; in assay [3]) was “inactive” in each case.
Consider `O=C(CNC(=O)c1ccccc1)OC(C(=O)Nc1cc(C(F)(F)F)ccc1Cl)c1ccccc1` (stereo not drawn), for which the Potency entry (with Furin (Homo sapiens); in assay [1]; in assay [2]; in assay [3]) was “inactive” each time.
For the compound `O=C(OCC#CCSc1nnc(-c2cccc3ccccc23)o1)c1ccc(OC(F)F)cc1`, the Potency with Furin (Homo sapiens) is 41.8 µM (active). Also, the Potency result in assay [1] and in assay [2] was “inactive” throughout. Besides, the result in assay [4] was inactive.
As to `O=C(OCC#CCSc1nnc(-c2cc3ccccc3cc2O)o1)c1ccc(F)cc1`, the Potency with Furin (Homo sapiens) was 83.5 µM (active). The Potency entry in assay [1] and in assay [2] was “inactive” throughout. The outcome in assay [4] was inactive.
